Reference: PubChem BioAssay (NCATS)
Inconclusive results are not listed. Entries that show only a call come without a potency. The source made the active and inactive calls. The call rests on the fitted dose curve; in most records, active means well fitted activation curve with a large enough effect in the main read-out, with a control signal flat (not every such curve was filed as active); inconclusive means small, poorly fitted or top-dose-only effect, or effect the other way, or a change in a side signal; inactive means flat fitted curve, though single readings scatter.

Target: 3',5'-cyclic-AMP phosphodiesterase 4B (Homo sapiens) (UniProt Q07343)
Sequence (Q07343 whole entry, looked up): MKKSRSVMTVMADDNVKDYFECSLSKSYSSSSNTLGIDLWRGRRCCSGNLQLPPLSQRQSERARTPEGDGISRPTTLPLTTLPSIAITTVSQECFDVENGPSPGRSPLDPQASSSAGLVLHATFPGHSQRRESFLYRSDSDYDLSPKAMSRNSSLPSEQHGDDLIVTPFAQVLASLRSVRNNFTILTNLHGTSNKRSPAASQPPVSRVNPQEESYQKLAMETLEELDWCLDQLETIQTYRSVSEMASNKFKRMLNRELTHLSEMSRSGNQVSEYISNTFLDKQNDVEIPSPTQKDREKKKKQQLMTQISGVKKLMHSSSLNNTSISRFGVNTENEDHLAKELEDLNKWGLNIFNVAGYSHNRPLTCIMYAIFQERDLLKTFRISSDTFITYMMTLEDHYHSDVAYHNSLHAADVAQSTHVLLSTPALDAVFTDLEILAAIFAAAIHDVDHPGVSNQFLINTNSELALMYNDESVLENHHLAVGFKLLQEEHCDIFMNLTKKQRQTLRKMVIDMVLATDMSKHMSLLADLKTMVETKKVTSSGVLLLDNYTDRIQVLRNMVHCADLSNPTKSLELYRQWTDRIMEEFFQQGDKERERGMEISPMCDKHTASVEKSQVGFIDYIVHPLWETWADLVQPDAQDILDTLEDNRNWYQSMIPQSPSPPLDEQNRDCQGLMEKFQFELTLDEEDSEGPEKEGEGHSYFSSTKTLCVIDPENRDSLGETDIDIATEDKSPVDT
Experiment: qHTS Assay for Inhibitors of PDE-IV (AID 607)
Conditions: HEK293 ACTOne CNG channel cells, membrane potential fluorescence; series mostly up to 22.9 µM
In short: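 ACTOne HEK293 cells carry a modified cAMP-gated CNG channel and express endogenous PDE4; plated 1000 cells/well, compounds up to 22.9 uM final. Membrane-potential dye fluorescence (ex 535/em 590) was read; parental cells received 10 uM forskolin + 100 uM RO 20-1724.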
Potency means the concentration at half of the fitted maximal effect.

| SMILES | Potency |
| --- | --- |
| Cc1cc2c(cc1Cl)N(C(=O)Nc1ccnc3ccccc13)CC2 | inactive |
| COc1ccc(-c2ccc(N)[n+](CCCC(=O)O)n2)cc1 | inactive |
| COc1ccc2c(c1)c(CC(=O)O)c(C)n2C(=O)c1ccccc1 | inactive |
| Cc1nc(N=Nc2cc(S(=O)(=O)O)c3cc([N+](=O)[O-])cc(S(=O)(=O)O)c3c2)c(COP(=O)(O)O)c(C=O)c1O | inactive |
| Nc1ccc2c3c(cccc13)C(=O)NC2=O | inactive |
| Cn1c(=O)[nH]c2ncn(C)c2c1=O | inactive |
| CC(=O)C(C)=O | inactive |
| COc1ccc(CCN(C)CCc2ccc(OC)c(OC)c2)cc1OC | inactive |
| N#Cc1cc2nc(O)c(O)nc2cc1[N+](=O)[O-] | inactive |
| Oc1cc(O)c2c(c1)O[C@H](c1ccc(O)c(O)c1)[C@@H](O)C2 | inactive |
| O=C(O)c1ccccc1Nc1cccc(OCc2ccc3ccccc3n2)c1 | inactive |
| NC[C@@H]1O[C@H](c2ccccc2)Cc2c1ccc(O)c2O | inactive |
| CCCCCCCCCCCCCCC[C@H](O)[C@H](N)CO | inactive |
| CCN(CC)CCCCCCCCOC(=O)c1cc(OC)c(OC)c(OC)c1 | inactive |
| NCCS(=O)O | inactive |
| C=CC[C@H](N)C(=O)O | inactive |
| CN(C)S(=O)(=O)c1ccc2c(c1)/C(=C/c1cc3c([nH]1)CCCC3)C(=O)N2 | inactive |
| C#CCn1c(=O)c2c(ncn2C)n(C)c1=O | inactive |
| CCCn1c(=O)c(C)cn2nc(N)nc12 | 151 nM (active) |

| SMILES | Potency |
| --- | --- |
| Nn1nnc2ccccc21 | inactive |
| C[C@](Cc1ccc(O)c(O)c1)(NN)C(=O)O | inactive |
| Fc1ccc(CN(C2=NCCN2)c2c(Cl)cccc2Cl)cc1 | inactive |
| COc1ccccc1N1CCN(CCCCNC(=O)c2ccc3ccccc3c2)CC1 | inactive |
| O=C(O)C1=CC(=C(c2ccc(O)c(C(=O)O)c2)c2ccc(O)c(C(=O)O)c2)C=CC1=O | inactive |
| CCCCCCCC/C=C\CCCCCCCC(=O)NCCc1ccc(O)c(O)c1 | inactive |
| Cn1c(=O)c2[nH]c(-c3ccc(S(=O)(=O)O)cc3)nc2n(C)c1=O | inactive |
| O=C(N[C@@H](Cc1ccccc1)C(=O)CCl)OCc1ccccc1 | inactive |
| C[C@H](NC(=O)/C(C#N)=C/c1ccc(O)c(O)c1)c1ccccc1 | inactive |
| O=C(c1ccc2c(c1)OCCO2)N1CCCCC1 | inactive |
| C/C(=C\c1ccc(C(=O)O)cc1)c1ccc2c(c1)C(C)(C)CCC2(C)C | inactive |
| CNC(=O)c1cc2c(cn1)[nH]c1ccccc12 | inactive |
| O=c1[nH]c(=S)[nH]c(-c2ccccc2)c1Cc1c(O)ccc2ccccc12 | inactive |
| NC(=O)c1ccccc1 | inactive |
| COc1ccccc1N1CCN(CCN(C(=O)c2ccc(F)cc2)c2ccccn2)CC1 | inactive |
| NOCC(=O)O | inactive |
| Nc1nc2ccc(Cl)cc2c2nc(-c3ccco3)nn12 | inactive |
| CNc1cc(NS(=O)(=O)c2ccc(N)cc2)nc(NC)n1 | inactive |
